Assays:
[1] = test system: Vero E6 infected with SARS-CoV-2; experiment: morphology score (similarity to uninfected cells); higher = more like uninfected cells; conditions: 24 h
[2] = test system: Vero E6 infected with SARS-CoV-2; experiment: SARS-CoV-2 infection rate relative to infected DMSO; higher = more infection, active = 60 or less; conditions: 24 h

| Structure (SMILES) | morphology score [1] | SARS-CoV-2 infection rate [2] |
| --- | --- | --- |
| CCCCCCCCCCCCCCCCCCN(CCCCCCCCCCCCCCCCCC)CCCN(CCO)CCO [avridine] (10 µM) | 0.0689 | 102% (inactive) |
| CC(Oc1c(Cl)cccc1Cl)C1=NCCN1 (stereo not given) [lofexidine] (10 µM) | -0.13 | 102% (inactive) |
| CN[C@H]1CC[C@@H](c2ccc(Cl)c(Cl)c2)c2ccccc21 (0.833333 µM) | 0.143 | 89.5% (inactive) |
| O=[N+]([O-])c1cncn1CCN1CCOCC1 [nimorazole] (10 µM) | 0.0962 | 91.5% (inactive) |
| CC1(C)O[C@@H]2C[C@H]3[C@@H]4C[C@H](F)C5=CC(=O)C=C[C@]5(C)[C@H]4[C@@H](O)C[C@]3(C)[C@]2(C(=O)CO)O1 [flunisolide] (10 µM) | 0.103 | 109% (inactive) |
| O=C1Nc2ccccc2/C1=C1/Nc2ccccc2C1=O [indirubin] (10 µM) | 0.173 | 99% (inactive) |
| Nc1nc(=O)c2sc(=O)n([C@@H]3O[C@H](CO)[C@@H](O)[C@H]3O)c2[nH]1 (10 µM) | 0.013 | 100% (inactive) |
| CC(C)C[C@H](NC(=O)CNC(=O)c1cc(Cl)ccc1Cl)B1OC(=O)C(CC(=O)O)(CC(=O)O)O1 [ixazomib-citrate] (0.833333 µM) | 0.101 | 106% (inactive) |
| CON [methoxyamine] (10 µM) | 0.192 | 99% (inactive) |
| Cc1cc(Cn2cnc3c2C[C@@H](C(=O)O)N(C(=O)C(c2ccccc2)c2ccccc2)C3)ccc1N(C)C (10 µM) | 0.0919 | 99% (inactive) |
| CCN(CC)CCNC(=O)c1ccccc1I (10 µM) | 0.221 | 91% (inactive) |
| NCCNCCNCCN [trientine] (10 µM) | -0.00487 | 106% (inactive) |
| O=C(Nc1ccc(Cl)cc1)Nc1cccc(-c2cccc(N3CCCC3)n2)c1 (10 µM) | 0.00797 | 92.5% (inactive) |
| O=C(NNc1ccccc1)c1ccncc1 [plurisin-1] (10 µM) | -0.14 | 108% (inactive) |
| Cc1nnc(C(C)C)n1C1C[C@H]2CC[C@@H](C1)N2CC[C@H](NC(=O)C1CCC(F)(F)CC1)c1ccccc1 (stereo in doubt) [maraviroc] (10 µM) | 0.145 | 112% (inactive) |
| CCCCNC(=O)NS(=O)(=O)c1ccc(C)cc1 [tolbutamide] (10 µM) | 0.121 | 96.5% (inactive) |
| NS(=O)(=O)c1cc2c(cc1C(F)(F)F)NCNS2(=O)=O [hydroflumethiazide] (10 µM) | 0.112 | 112% (inactive) |
| CNC1CC(N)C(O)C(OC2OC(CO)C(O)C3OC4(OC(C(N)CO)C(O)C(O)C4O)OC23)C1O (stereo not given) [Hygromycin B] (10 µM) | 0.0213 | 86.5% (inactive) |
| Cc1c(C)c2c(c(C)c1O)CC[C@@](C)(CCC[C@H](C)CCC[C@H](C)CCCC(C)C)O2 [vitamin-E] (10 µM) | -0.299 | 117% (inactive) |
| COc1ccc(O)cc1 [mequinol] (10 µM) | -0.0349 | 105% (inactive) |
| O=C(c1ccc(OCCN2CCCCC2)cc1)c1c(-c2ccc(O)cc2)sc2cc(O)ccc12 [raloxifene] (0.833333 µM) | 0.0812 | 101% (inactive) |
| C[C@@]1(C(=O)O)NCCc2cc(O)c(O)cc21 [salsolinol-1-carboxylic-acid] (10 µM) | -0.0436 | 97.5% (inactive) |
| C[C@H]1CNCCCN1S(=O)(=O)c1cccc2cncc(F)c12 [ripasudil] (10 µM) | 0.438 | 112% (inactive) |
| C[C@@H](N)[C@H]1CC[C@H](C(=O)Nc2ccncc2)CC1 (10 µM) | 0.243 | 106% (inactive) |
| O=C(O)c1ccc(-c2ccc3cc(O)c(C45CC6CC(CC(C6)C4)C5)cc3c2)cc1 (10 µM) | -0.0522 | 106% (inactive) |
| N=C(N)c1cc2ccc(OC(=O)c3cccs3)cc2s1 (10 µM) | 0.578 | 76% (inactive) |
| CNC(=O)c1ccccc1Sc1ccc2c(/C=C/c3ccccn3)n[nH]c2c1 [axitinib] (10 µM) | 0.563 | 80.5% (inactive) |
| Nc1nc2cc(-c3ccc4ncc(C(=O)N5CCOCC5)n4c3)ccc2o1 (10 µM) | 0.241 | 92% (inactive) |
| Cn1c(NCCN(CCO)CCCc2ccc([N+](=O)[O-])cc2)cc(=O)n(C)c1=O [nifekalant] (10 µM) | -0.0636 | 120% (inactive) |
| C=CCN(C)CCCCCCOc1ccc(C(=O)c2ccc(Br)cc2)c(F)c1 (10 µM) | 0.728 | 33.5% (active) |

From the supplement of paper PMC13380429
